This is an account of results in PubChem BioAssay (NCI).

About 83,000 compounds went through this panel and 20% of them were active in at least one assay; those are over-represented in the sample as a whole.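 The test compound was applied at a single concentration to cells in 96-well plates for 48 hours, and percent growth was recorded.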 Activity calls are given as the source filed them.

In the assay the test system is CAKI-1 renal. Briefly: NCI-60 one-dose screen, 48 h (100 = growth as untreated, 0 = no growth, -100 = all killed). Particulars: 10 µM unless noted. Here is the method: Growth inhibition of the CAKI-1 human tumor cell line is measured as a screen for anti-cancer activity. Cells are grown in 96 well plates and exposed to the test compound for 48 hours. Compounds are tested at a single concentration, which is 10^-5 M for most compounds. The reported endpoint is percent growth (GI% or GIPRCNT), where numbers from 0 - 100% represent growth inhibition, and numbers from -100% - 0 represent cell death. For example, a value of 40 represents 60% growth inhibition. A value of 0 means no net growth occurred over the course of the experiment. A value of -40 indicates 40% of cells at the beginning of the experiment died by the end of the experiment. A value of -100 means all cells are dead at the end of the experiment.
NCI-60 Human Tumor Cell Lines Screen was performed using the standard one-dose NCI protocol, which is described in more detail at https://dtp.cancer.gov/discovery_development/nci-60/default.htm.
Compounds with GIPRCNT values below 10 were considered active. Activity score was based on GIPRCNT using the following formula: […]
Score is 0 for GIPRCNT values of 100 or above, 50 for GIPRCNT values of 0, and 100 for GIPRCNT values of -100.
For the compound `OCC1OC(n2cnc3c(Cl)ncnc32)CC1O` (stereo not given), the growth was 94.1% (inactive).

Regarding `Nc1nc2c3ccncc3cc(-c3cccc(Cl)c3)c2c2cnccc12`, the growth was 29.1% (inactive). For `N#Cc1c(-c2ccco2)nc2c(c(-c3ccccc3)nn2-c2ccccc2)c1-c1ccc(O)cc1` the value was 58.9% (inactive); for `COc1ccc(-c2cc(=O)oc3ccc(Cl)cc23)cc1F`, 27% (inactive). For the compound `COc1ccc(-n2c(/C=C/c3ccc(O)c(OC)c3)cc(/C=C/c3ccc(O)c(OC)c3)nc2=O)cc1`, the growth is 87.4% (inactive). Take `CC(CNc1nc(Nc2ccc(Cl)c(Cl)c2)nc(C(Cl)(Cl)Cl)n1)N(C)C` (stereo not given): the growth is -19.1% (active). Regarding `COCCNC1=C(Cl)C(=O)c2ccccc2C1=O`, the growth was 116% (inactive).

For the compound `NC(N)=N/N=C/c1ccc(-c2ccc(-c3ccc(Cl)cn3)s2)cc1`, the growth is 81.5% (inactive). The value for `COC(=O)[C@]12CC[C@@H](C)[C@H](C)[C@@H]1C1=CC[C@@H]3[C@@]4(C)C[C@@H](OC(C)=O)[C@H](O)[C@@](C)(CO)[C@@H]4[C@H](O)C[C@@]3(C)[C@]1(C)CC2` was -85.6% (active); that for `CC(=O)c1c(C)[nH]c(-c2nc3ccc(N4CCN(C)CC4)cc3[nH]2)c1-c1ccc(OCC2CCOCC2)cc1` was 12.4% (inactive); that for `Cn1cccc1/C=C1/SC(=S)N(CCc2ccc(O)cc2)C1=O` was 44.7% (inactive). On to `N#C/C(=C\c1ccc(-c2ccc(F)cc2)o1)c1nc(-c2ccco2)cs1`, for which the growth is 92% (inactive). The value for `Cn1c2c(Cl)c(Cl)ccc2c2c(C#N)c[nH]c(=O)c21` was 71.1% (inactive); that for `O=C1C(=O)N(CCCCn2cc(-c3ccccc3)nn2)c2ccccc21` was 92% (inactive). Take `COc1cc(-c2cc3ncccc3c3[nH]c(=O)c4cccnc4c23)cc(OC)c1OC`: the growth was 28.4% (inactive). `COC(c1ccccc1)(c1ccccc1)c1ccccc1`: the growth is 72.1% (inactive). As for `C=C(C)[C@@H]1CC[C@]2(C=O)CC[C@]3(C)[C@H](CC[C@@H]4[C@@]5(C)C/C(=C/c6cccnc6)C(=O)C(C)(C)[C@@H]5CC[C@]43C)[C@@H]12`, the growth is 50.1% (inactive). For the compound `C=C(C)[C@@H]1CC[C@]2(C(=O)OC)CC[C@]3(C)[C@H](CC[C@@H]4[C@@](C)(CC/C(N)=N/O)[C@H](C(=C)C)CC[C@]43C)[C@@H]12`, the growth was 77.7% (inactive). For `NCCNc1nc(-c2ccccc2)nc2nc(-c3ccccc3)oc12`, the growth is 73.9% (inactive). With `O=C(O)/C(=C/c1ccc(O)cc1)c1ccccc1`, the growth was 104% (inactive). `CC1(C)C(=O)/C(=C\c2cccnc2)C[C@]2(C)[C@H]3CC[C@@H]4[C@@H](C(=O)/C=C/c5ccncc5)CC[C@@]4(C)[C@]3(C)CC[C@@H]12`: the growth was 28.4% (inactive). In the case of `COC(=O)[C@]12CC[C@@H](C)[C@H](C)[C@@H]1C1=CC[C@@H]3[C@@]4(C)C[C@@H](O)OC[C@](C)(C=O)C4C(=O)C[C@@]3(C)[C@]1(C)CC2` (stereo not given in full), the growth is 7.25% (active). Turning to `CCNCCCn1c2c(c3ccc([N+](=O)[O-])cc3c1=O)C(=O)c1cc(OC)cnc1-2`, the growth is -58.5% (active). `COc1cc2nc(Cl)nc(Nc3cccc(C(=O)/C=C/c4ccc(F)cc4)c3)c2cc1OC`: the growth is 56.5% (inactive). Consider `CC(=O)NC1=C(C#N)C(c2ccccc2Cl)c2c(ccc3ccccc23)O1` (stereo not given), for which the growth is 37.2% (inactive). As for `O=C(/C=C/c1ccc2ccccc2c1)Nc1ncc(Cc2ccccc2)s1`, the growth was 45.1% (inactive). As to `CC1=NN(c2ccc(S(=O)(=O)O)cc2Cl)C(=O)C1`, the growth is 85.1% (inactive). Take `c1ccc2[nH]c(-c3cc(-c4ccc5c(c4)OCO5)n[nH]3)nc2c1`: the growth was 55.1% (inactive). As to `Cc1nn(-c2ccc(Br)cc2)c2nc3[nH]c(=O)[nH]c(=O)c3nc12`, the growth was 92.2% (inactive).

`CCOC(=O)C1OC1(c1ccccc1)c1ccccc1` (stereo not given): the growth is 79.5% (inactive). Consider `Cn1c(/C(C#N)=C/c2ccc3ccccc3c2)cc2ccccc21`, for which the growth is 28.5% (inactive).

`Cc1cc2nc3c4cc(O)ccc4n(CCN(C)C)c3nc2cc1C`: the growth was -39% (active). For `Cc1ccc(S(=O)(=O)Nc2ccc(-c3cc(-c4cccc(F)c4)c(C#N)c(N)n3)cc2)cc1`, the growth is 10.9% (inactive). On to `O=C(NC1=CC(=O)c2ccccc2C1=O)c1ccccc1`, for which the growth is 29.6% (inactive). On to `Cn1c(=O)c2c(nc(Br)n2CC(=O)Nc2ccc(F)cc2)n(C)c1=O`, for which the growth was 95.9% (inactive). As for `CC1=CC(=O)N(c2cccc3c(N4C(=O)C=C(C)C4=O)cccc23)C1=O`, the growth was 10.9% (inactive). For `Nc1c(Cl)cc(N=Nc2ccccc2)cc1Cl`, the growth was 89.9% (inactive). For `COc1cccc(-c2nn(-c3ccccc3)cc2-c2ccnc(NCCCN)c2)c1`, the growth is 83.5% (inactive). The value for `COc1ccc2c(c1)C(Br)=C(CCO)C2c1ccccc1` (stereo not given) was 37% (inactive).

As to `NC1=NN=C2N(N)C(=O)c3cnn(-c4ccccc4)c3N2c2nc(-c3ccccc3)cc(-c3ccccc3)c21`, the growth was 86.8% (inactive).
